Compounds with a hit are over-represented: about 19% of the library has one in this group of screens.
TDP1 inh: blocks human tyrosyl-DNA phosphodiesterase 1; Q9NUW8; recombinant TDP1, AlphaScreen DNA substrate cleavage; Potency, µM (top dose mostly 130 µM), without a hit: top-dose activity change, negative = inhibition, most hits filed as inhibitors; 350,000 tested, 0.28% active; AID 485290; note: potency is the fitted concentration of half-maximal effect; nearly all actives have a fitted effect of over 40% in size
Target sequence (Q9NUW8 whole entry, looked up): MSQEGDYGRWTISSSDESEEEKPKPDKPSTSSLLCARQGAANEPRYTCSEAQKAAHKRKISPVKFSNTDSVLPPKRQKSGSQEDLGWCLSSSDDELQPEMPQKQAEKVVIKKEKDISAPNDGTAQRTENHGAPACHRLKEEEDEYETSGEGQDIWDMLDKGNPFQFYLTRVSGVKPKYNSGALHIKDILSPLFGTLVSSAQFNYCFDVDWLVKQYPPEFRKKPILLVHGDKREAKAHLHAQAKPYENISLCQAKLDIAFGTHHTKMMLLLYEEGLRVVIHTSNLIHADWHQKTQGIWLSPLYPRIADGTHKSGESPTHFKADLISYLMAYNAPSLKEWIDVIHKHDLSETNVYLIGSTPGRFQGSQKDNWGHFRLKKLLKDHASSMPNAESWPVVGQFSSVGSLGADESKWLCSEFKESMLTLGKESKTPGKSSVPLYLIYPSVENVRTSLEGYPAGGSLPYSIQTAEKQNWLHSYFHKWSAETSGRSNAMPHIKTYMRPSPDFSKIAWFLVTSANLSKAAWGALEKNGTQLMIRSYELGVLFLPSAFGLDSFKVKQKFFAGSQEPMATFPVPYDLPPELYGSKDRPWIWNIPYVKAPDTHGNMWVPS
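Recombinant E. coli-expressed Tdp1 (1 nM) preincubated with compound 15 min at RT, then 5'-biotin/3'-phosphotyrosine-FITC DNA substrate (15 nM) added for 5 min. AlphaScreen beads (10 ug/ml) added, 10 min RT; tyrosine-FITC cleavage read as signal loss.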
Giardia killer: kills Giardia lamblia. Giardia lamblia trophozoite viability. activity change, % at 7.66 µM, hits read low. 340,000 tested, 0.15% active; in the data active = activity change below about -80%; inconclusive = between about -30% and that limit;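 note: parasites exposed to compound for two days anaerobically before the ATP read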
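Trophozoites 100 cells/well + cpd; 48 hrs, 37 deg C, anaerobic. ATPLite 1-Step added, 15-30 min RT, luminescence read (ATP-based viability).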
IL-1B inflam inh: blocks inflammasome-driven IL-1 beta release | activity change, % at 57.5 µM | THP-1 LPS/ATP IL-1B secretion, AlphaLISA, 16 h; active compounds read low | 360,000 tested, 4.7% active; in the data active = activity change below about -50%; inconclusive = mostly about -30% to -49%
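THP-1 cells pretreated 1 hr with compounds (up to 57.5 uM final), then stimulated with LPS (250 ng/mL final) plus ATP (1.25 mM final); secreted IL-1B measured by AlphaLISA after 16 hr, decreased signal indicating inhibition.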
ELG1 repair inh: inhibitors of ELG1-dependent DNA repair in HEK293T cells; 330,000 tested, 2.3% active; HEK293T ELG1-luciferase reporter, luminescence, 16 h; DNA damage induced by 5-fluorouridine; Potency, µM (series often up to 46.1 µM), for inactives: at the highest dose activity change, negative = inhibition, most hits filed as inhibitors; note: potency is the fitted concentration of half-maximal effect; nearly all actives have a fitted effect of over 55% in size
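Overnight (16 hr) co-exposure of 2,000 cells/well to 5-fluorouridine and compound at 37 °C preceded detection. Luciferase was quantified via ONE-Glo luminescence; loss of signal denotes inhibition.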
DT40 TDP1 no CPT: qHTS for Inhibitors of human tyrosyl-DNA phosphodiesterase 1 (TDP1): qHTS in cells in absence of CPT. Potency, µM (titrated, usually from 46.2 µM), for inactives: at the top dose activity change, negative = growth inhibition, usual class: inhibitors. AID 686978, 2013. DT40 Tdp1-/- hTDP1 cells, no CPT, ATP luminescence, 48 h. 420,000 tested, 15% active; note: potency is the fitted concentration of half-maximal effect; nearly all actives have a fitted effect of over 55% in size
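Growth kinetics read by CellTiter-Glo luminescence after ≥48 hr at 37 °C. Cells: DT40 Tdp1-/- stably carrying human TDP1, 400 per well, compound exposure in the absence of CPT (DMSO vehicle).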
DT40 TDP1 CPT: growth inhibition of DT40 Tdp1-/-;hTDP1 cells with camptothecin (screen for TDP1 inhibitors); chicken DT40 Tdp1-/-;hTDP1 cells + 20 nM CPT, ATP luminescence, 48 h; Potency, µM (series often up to 46.2 µM), for inactives: at the highest dose activity change, negative = growth inhibition, usual class: inhibitors; 420,000 tested, 12% active; note: potency is the fitted concentration of half-maximal effect; nearly all actives have a fitted effect of over 55% in size
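Chicken DT40 Tdp1-/- cells complemented with human TDP1, 400 cells/well, exposed to compounds plus 20 nM camptothecin for at least 48 h at 37 C; viability read as ATP content by CellTiter-Glo luminescence.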
Numbers without * were called inactive; ? = inconclusive; nt = no result shown; [ ] = another dose, or the depositor's remark. Unless noted, calls come from the whole dose curve; as a rule, active = well fitted curve in the direction sought with a large enough effect; inconclusive = small, poorly fitted or top-dose-only effect, or another doubt; inactive = no such curve, though single readings can be large; an effect the other way counts as inactive or inconclusive. % is set by controls: 0 for no effect and ±100 for the full control effect.

SMILES	TDP1 inh	Giardia killer	IL-1B inflam inh	ELG1 repair inh	DT40 TDP1 no CPT	DT40 TDP1 CPT
CSc1nc2nc3c(cc2c(=O)n1-c1cccc(C)c1)COC(C)(C)C3	5%	-6	-17	21µM*	?	?
Cc1ccccc1NC(=O)CN1C(=O)S/C(=C\c2ccc(-c3cccc(C(=O)O)c3C)o2)C1=O	5%	33	-3	0%	0%	1%
COc1ccccc1CCNc1ncnc2c1nnn2C	-5%	nt	nt	nt	-28%	-12%
COc1ccccc1C(=O)Nc1ccccc1OCc1cc(=O)n2cc(C)sc2n1	6%	nt	nt	nt	?	-10%
COc1ccc(-c2c(-c3cc(OC)cc(OC)c3)n(C)c3ccc(-c4cnc(N)nc4)cc23)cc1	3%	-1	-8	?	?	-26%
COC(=O)COc1cccc(NS(=O)(=O)c2cccc([N+](=O)[O-])c2)c1	0%	1	-194*	1%	3%	1%
COc1ccc(NC(=O)Nc2ccc(F)c(Cl)c2)cc1	-3%	-6	-1	?	16µM*	?
CN(CC(=O)Nc1cccc(S(=O)(=O)N2CCCC2)c1)Cc1ccccc1	2%	2	-4	0%	?	-25%
COc1ccc(NCc2cc3cc4c(cc3n(CC(=O)Nc3cc(C)ccc3C)c2=O)OCCO4)cc1	0%	nt	nt	nt	nt	nt
COc1ccc(CNCC(O)COc2ccc(C(C)(C)c3ccccc3)cc2)cc1 (stereo unspecified)	nt	-3	-100*	-8%	?	?
O=[N+]([O-])c1ccc(Nc2nc(Cl)nc(NCCO)n2)cc1	8%	8	36	0%	-14%	7%
COc1cccc(OC)c1CNC(=O)C1CCC(=O)N(CC2CCCCC2)C1 (stereo unspecified)	3%	1	9	1%	?	?
COc1ccc(CNc2nc3c(-c4ccc(C)cc4)nnn3c3ccccc23)cc1	4%	nt	nt	nt	-20%	-26%
O=C(Nn1cc(C(=O)Nc2ccccc2F)c2ccccc2c1=O)c1cnccn1	-2%	11	17	?	?	?
CN(C)[C@H]1C(=O)C(C(=O)NCN2CCCC2)=C(O)[C@]2(O)C(=O)C3=C(O)c4c(O)cccc4[C@](C)(O)[C@H]3C[C@H]12	0.2µM*	nt	nt	nt	nt	nt
COc1ccc(CCNC(=O)c2cnn(-c3ccc(F)cc3)c2C2CCN(C(=O)OC(C)(C)C)CC2)cc1OC	6%	nt	nt	nt	?	?
Cc1ccc(OCc2n[nH]c(=S)n2-c2ccc(Br)cc2)cc1	nt	48	5	18%	-17%	4%
COc1ccc2ccccc2c1CNC(C)CCc1ccccc1 (stereo unspecified)	3%	-25	nt	-15%	?	9.2µM*
COc1ccc(CNC(=O)C/C(C)=N/NC(=O)COc2ccccc2)cc1	5%	-12	16	1%	14%	16%
CC12C=CC(=O)C=C1CCC1C3CCC(O)(C(=O)CO)C3(C)CC(O)C12F (stereo unspecified)	nt	6	-57*	nt	-6%	-5%
CN(C(=O)Cn1cc(S(=O)(=O)N2CCN(c3ccccc3F)CC2)c2ccccc2c1=O)c1ccc(Cl)cc1	2%[12.3 µM]	nt	nt	nt	-30%	-28%
CCOCCCn1c(C)nc2c(c1=O)c1nc3ccccc3nc1n2CCC1=CCCCC1	4%	4	-73*	?	?	?
COc1cccc(C(=O)NCC(=O)OCc2ccc(F)cc2Cl)c1	-3%	3	0	14%	-13%	-7%
CCc1cccc(NC(=O)CN2C(=O)NC3(CCCCCCC3)C2=O)c1	4%	13	8	6%	15µM*	10µM*
CCOc1ccc(CNS(=O)(=O)c2c(C)nc3sccn3c2=O)cc1OC	nt	13	12	-7%	-10%	3%
SMILES	TDP1 inh	Giardia killer	IL-1B inflam inh	ELG1 repair inh	DT40 TDP1 no CPT	DT40 TDP1 CPT
Cc1ccc(CN2C(=O)C(Cc3ccccc3)Nc3ncnc(N4CCCCC4)c32)cc1 (stereo unspecified)	5%	-20	-19	1%	?	18µM*
CCOC(=O)c1[nH]c(Cc2[nH]c(C(=O)OCC)c(C)c2CCC(=O)OC)c(CCC(=O)OC)c1C	8%	-5	-1	18µM*	?	?
COc1ccc(N2CCN(C(c3cccc(OC)c3OC)c3nnnn3C3CCCC3)CC2)cc1 (stereo unspecified)	5%	8	?	0%	?	?
CCCCn1c(SCC(=O)Nc2nnc(C(C)C)s2)nc2c1c(=O)n(C)c(=O)n2C	10%	2	28	18µM*	18µM*	18µM*
CCOC(=O)C1=C(COC(=O)CCNS(=O)(=O)c2ccc(C)c(C)c2)NC(=O)NC1C (stereo unspecified)	0%	-29	6	3%	-4%	-10%
CCc1nnc2c3ccccc3nc(Nc3ccc(F)c(Cl)c3)n12	2%	nt	nt	nt	18µM*	18µM*
CC(=O)Nc1ccc(S(=O)(=O)Nc2ccc(S(=O)(=O)Nc3nccs3)cc2)cc1	nt	8	2	-3%	-11%	?
O=C(NC(=S)Nc1ccccc1O)c1ccc(Cl)cc1Cl	2%	-17	-78*	?	29µM*	18µM*
O=C(O)CCc1nn2c3ccccc3n(CC(=O)c3cccs3)c2nc1=O	4%	3	12	5%	4%	1%
CC(C)N(C(C)C)S(=O)(=O)c1ccc(NN)nc1	-1%	-16	94	?	?	?
Cc1ccc(/C=c2/sc3nnc(-c4ccccc4Cl)n3c2=O)o1	-2%	-9	0	3%	12µM*	?
Cc1ccc(NC(=O)C(C)Oc2ccccc2)cc1S(=O)(=O)N1CCCCCC1 (stereo unspecified)	-3%	-6	-11	?	23µM*	?
CCn1c(NCc2ccc(OC)c(OC)c2)nc2ccccc21	2%	nt	nt	nt	9.2µM*	?
COc1cc2c(=O)n(Cc3ccccc3)c(=O)n(CC(=O)NCCc3ccccc3)c2cc1OC	5%	5	28	2%	15µM*	7.3µM*

Assay outcomes from PubChem.
